Source: PubChem (National Center for Advancing Translational Sciences (NCATS))
Compounds with a hit are over-represented: about 11% of the library has one in this group of screens.
PNC inhibitor – inhibitors of perinucleolar compartment assembly | 140,000 tested, 3.1% active | PC3M PTB-GFP, PNC prevalence imaging, 16 h; active compounds read low | activity change (PNC), negative = inhibition, % at 10 µM;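 active = readout at or below -70, meaning at least 70% loss of cells showing the perinucleolar compartment, a nuclear body marking cancer cells; inconclusive = readout between -30 and a set limit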
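Read-out is percentage of cells bearing a perinucleolar compartment, from automated 20x imaging of fixed, Hoechst-stained PC3M PTB-GFP cells. Cells were seeded 4 h, then exposed 16 h to compound (23 nl of library stock) in duplicate plates.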
HPGD inh – inhibitors of human 15-hydroxyprostaglandin dehydrogenase (HPGD); Potency, µM, usual class: inhibitors; P15428; 150,000 tested, 4.3% active; purified HPGD, NADH fluorescence kinetic, PGE2 substrate; AID 894; active = well fitted inhibition curve with a large enough effect, not every such curve was filed as active; inconclusive = small, poorly fitted or top-dose-only effect, or another doubt; inactive = no such curve, though single readings can be large or run the other way
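NADH formation kinetics: reaction with 30 uM PGE2 and 1 mM NAD+ (final), 20 nM enzyme, Tris-HCl pH 8 with Tween 20, after 15 min compound preincubation at room temperature. Fluorescence change, last versus first of five reads.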
HTT cytoprotect – Huntington cell model cytoprotection by ATP luminescence; PC12 HTT-Q103 induced, cytoprotection, ATP luminescence, 40 h; Potency, µM (titrated, usually from 56.4 µM), actives largely listed as activators; 230,000 tested, 0.14% active; AID 1471; note: nearly all actives have a fitted effect of over 45% in size
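Stable PC12 Q103-GFP cells in serum-supplemented, phenol red-free DMEM; induction by tebufenozide at 100 nM final; compound dose series; cell viability quantified luminescently from ATP.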
HttQ103 aggreg – mutant huntingtin aggregation inhibition; 220,000 tested, 1.1% active; Potency, µM (series often up to 46.1 µM), usual class: inhibitors; PC12 HttQ103-GFP aggregates, Acumen cytometry, 40 h; note: nearly all actives have a fitted effect of over 60% in size
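Multiplexed with ATP-based cell death, this channel scores GFP aggregates in PC12 cells expressing inducible HTTex1-Q103-GFP. Induction used 100 nM tebufenozide; compounds were tested in concentration series.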
ALDH1A1 inh – blocks purified human ALDH1A1 activity | Purified ALDH1A1, NADH fluorescence, propionaldehyde substrate | AID 1030 | 220,000 tested, 7.3% active | P00352 | Potency, µM (top dose mostly 75.3 µM), usual class: inhibitors; active = well fitted inhibition curve with a large enough effect, not every such curve was filed as active; inconclusive = small, poorly fitted or top-dose-only effect, or another doubt; inactive = no such curve, though single readings can be large or run the other way
Target sequence (P00352 whole entry, looked up): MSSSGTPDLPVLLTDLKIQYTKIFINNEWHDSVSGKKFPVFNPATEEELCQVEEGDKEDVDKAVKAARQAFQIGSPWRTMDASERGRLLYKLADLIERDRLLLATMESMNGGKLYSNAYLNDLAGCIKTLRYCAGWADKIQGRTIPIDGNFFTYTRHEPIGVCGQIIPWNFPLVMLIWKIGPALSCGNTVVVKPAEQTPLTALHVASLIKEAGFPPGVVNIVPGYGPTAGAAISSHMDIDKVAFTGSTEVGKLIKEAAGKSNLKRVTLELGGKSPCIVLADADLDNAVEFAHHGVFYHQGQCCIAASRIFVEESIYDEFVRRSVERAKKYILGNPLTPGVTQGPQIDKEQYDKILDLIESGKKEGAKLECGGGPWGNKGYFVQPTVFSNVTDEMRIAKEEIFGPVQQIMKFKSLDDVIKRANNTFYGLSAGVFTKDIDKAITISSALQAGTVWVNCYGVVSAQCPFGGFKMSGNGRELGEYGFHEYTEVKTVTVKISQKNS
CBFb RUNX1 block – blocks binding between human CBF-beta and RUNX1. Q01196+Q13951. Potency, µM (titrated, usually from 59.8 µM), actives largely listed as inhibitors. 230,000 tested, under 10 active. AID 1477. AlphaScreen CBFb-His/RUNX1-biotin binding, biochemical
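CBF-beta (His) and RUNX1 (biotin), 30 nM each; 20 min preassociation; + compound, 15 min; + beads 50 ng each (Ni, streptavidin), 90 min; RT; AlphaScreen read.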
Each line names hits and unclear results; the compound was inactive in the other large screens. Unless noted, calls come from the whole dose curve; as a rule, active = well fitted curve in the direction sought with a large enough effect; inconclusive = small, poorly fitted or top-dose-only effect, or another doubt; inactive = no such curve, though single readings can be large; an effect the other way counts as inactive or inconclusive.

O=C(O)CC12C[C@H]3C[C@@H](CC(O)(C3)C1)C2	none (no result: PNC inhibitor, HttQ103 aggreg, CBFb RUNX1 block)
CCCc1cc(N2CCCC(C(=O)Nc3ccc(OC)cc3OC)C2)n2ncnc2n1 (stereo not drawn)	HPGD inh 28.2µM, ALDH1A1 inh inconclusive
Cc1cccc(/C(N)=N/OC(=O)Cc2ccccc2)c1	none (no result: PNC inhibitor, HPGD inh)
Cc1ccccc1C(=O)N1CCN(c2ccccn2)CC1	ALDH1A1 inh inconclusive
CC(C)c1[nH]nc2c1C(c1cccnc1)C(C#N)=C(N)O2 (stereo not drawn)	ALDH1A1 inh 8.9µM
Cc1c(C(=O)NCCc2ccccc2)oc2ccc(S(=O)(=O)N3CCC4(CC3)OCCO4)cc12	HttQ103 aggreg inconclusive, ALDH1A1 inh inconclusive
Cc1ccc2nc(Cl)c(/C=N/Nc3nc(C)cc(C)n3)c(=O)n2c1	CBFb RUNX1 block inconclusive (no result: HTT cytoprotect)
Cc1ccc(-n2nnc3c(=O)n(Cc4cccc(C)c4)cnc32)cc1	HPGD inh 3.98µM, HttQ103 aggreg inconclusive
O=C(COc1ccccc1)NC(=S)Nc1cccc([N+](=O)[O-])c1	HPGD inh 28µM, ALDH1A1 inh inconclusive
Cc1cccc(C)c1N=C1SC(CC(=O)Nc2c(C)cccc2C)C(=O)N1CCc1ccccn1 (stereo not drawn)	PNC inhibitor -112
COc1ccccc1OCC(=O)NNC(=S)NC(=O)c1ccco1	PNC inhibitor inconclusive, HttQ103 aggreg inconclusive, ALDH1A1 inh 28µM
CCC(C)(C)n1nnnc1CN1CCC(NC(=O)c2ccc(Br)cc2)CC1	PNC inhibitor inconclusive, ALDH1A1 inh 5µM
CN(c1ccc(C(=O)NCC2CCCO2)cc1)S(C)(=O)=O (stereo not drawn)	PNC inhibitor -87
CN(N=O)c1ccc(/C=C\c2ccnc3ccccc23)cc1	HPGD inh inconclusive, ALDH1A1 inh inconclusive (no result: PNC inhibitor, HttQ103 aggreg, CBFb RUNX1 block)
Cc1ccc(NC(=O)Cc2ccc(-n3cccc3)cc2)c(C)c1	HttQ103 aggreg inconclusive
COC(=O)CCC(=O)COc1ccccc1C#N	HPGD inh 14.1µM, ALDH1A1 inh inconclusive
COc1cccc(NC(=S)NNC(=O)c2ccccc2OC(F)F)c1	HPGD inh inconclusive, HttQ103 aggreg inconclusive, ALDH1A1 inh 25µM
Cc1cccc2c(N=O)c(O)[nH]c12	none (no result: PNC inhibitor, HPGD inh, ALDH1A1 inh)
CCn1nnnc1NC(=O)c1cc(Cl)c(OC)c(Cl)c1	none (no result: PNC inhibitor, HPGD inh, HTT cytoprotect, HttQ103 aggreg)
COc1ccc(C(c2nnnn2C2CCCCC2)N2CCN(c3ccc(OC)cc3)CC2)cc1 (stereo not drawn)	CBFb RUNX1 block inconclusive
Cn1c(=O)c2c(nc(CN3CCN(C(=O)c4ccco4)CC3)n2Cc2ccccc2F)n(C)c1=O	ALDH1A1 inh 13µM
C=CCCCC	none (no result: PNC inhibitor, HttQ103 aggreg)
O=C(NC(=S)Nc1ccc2c(c1)OCO2)c1ccccc1	PNC inhibitor inconclusive, HPGD inh 10µM, ALDH1A1 inh 5µM
Cc1ccc(S(=O)(=O)c2nc(-c3ccccc3)oc2NCCCN2CCOCC2)cc1	ALDH1A1 inh inconclusive (no result: PNC inhibitor, HPGD inh)
Cc1ccc(-n2c(-c3ccccc3)c[n+]3c2CCC3)cc1	HttQ103 aggreg 8.9µM (no result: PNC inhibitor, HPGD inh)
COc1ccc(S(=O)(=O)N2CCc3ccccc32)cc1C(=O)NCCc1ccccn1	HttQ103 aggreg inconclusive, ALDH1A1 inh inconclusive (no result: PNC inhibitor, HPGD inh)
CCc1nnc(NS(=O)(=O)c2ccc(NC(=S)NC(=O)c3ccccc3)cc2)s1	HTT cytoprotect inconclusive, ALDH1A1 inh inconclusive
CCSc1ncccc1C(=O)N[C@@H](CCSC)C(=O)OC	none (no result: PNC inhibitor, HPGD inh, ALDH1A1 inh)
O/N=C/c1cc(Br)cc(Br)c1OCc1ccccc1	HPGD inh 14µM
CCc1ccc(N2C(=O)CN(Cc3cc(OC)c(OC)c(OC)c3)C2=S)cc1	PNC inhibitor -81.5
Cc1ccc(C(C(=O)NC2CCCC2)N(Cc2ccc(F)cc2)C(=O)c2csnn2)o1 (stereo not drawn)	PNC inhibitor inconclusive, ALDH1A1 inh 14.1µM
O=C(c1ccc2c(c1)OCO2)[C@@H]1[C@@H]2C(=O)N(C3CCCCC3)C(=O)[C@@H]2C2c3ccccc3C=CN21 (stereo partly drawn)	ALDH1A1 inh 3.5µM, CBFb RUNX1 block inconclusive
